Drawing on PubChem BioAssay (NCATS), this text covers Potency and outcome for 8 compounds.

Records with an inconclusive call do not appear. Active and inactive are the calls of the source. Unless noted, the call rests on the fitted dose curve; in most records, active means well fitted curve in the direction sought with a large enough effect; inconclusive means small, poorly fitted or top-dose-only effect, or another doubt; inactive means no such curve, though single readings can be large; an effect the other way counts as inactive or inconclusive.

Test [1] can be described thus: P-glycoprotein substrates identified in KB-3-1 adenocarcinoma cell line, qHTS therapeutic library screen (AID 1346986). Further: nearly all actives have a fitted effect of over 60% in size. In outline:
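Viability read by CellTiter-Glo after 72 h compound exposure in dose-response of KB-3-1 and KB-8-5-11 (P-gp-high) cells. Hits needed AC50 < 10 uM, >50% maximum response and curve class -1.1 to -2.4. Cherry-picks retested ± tariquidar, including pcDNA/MDR-19 HEK-293 pair.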
(qHTS replaces the single test concentration by a dilution series.)

Test [2] in a line: P-glycoprotein substrates identified in KB-8-5-11 adenocarcinoma cell line, qHTS therapeutic library screen (AID 1346987). Further: nearly all actives have a fitted effect of over 65% in size. An outline of the steps: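 Luminescence from CellTiter-Glo, read 5 min after addition, quantified survival of KB-8-5-11 (P-gp-overexpressing) cells exposed to compounds for 72 h. AC50 was derived from concentration-response curves.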
The nature of test [3]: Natriuretic polypeptide receptor (hNpr1) antagonism - Pilot counterscreen GloSensor control cell line (AID 1347045; calls by dose curve; further: series mostly up to about 38 µM). An outline of the steps:
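Cells were first seeded and incubated overnight at 37C, then loaded with 2% GloSensor substrate for 2 h. Compounds were added for 30 min at room temperature, followed by a baseline read, 50 uM SNP and a final read after 20 min.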

In test [4] the target is Atrial natriuretic peptide receptor 1 (Homo sapiens) (UniProt P16066). Kind of test: Natriuretic polypeptide receptor (hNpr1) antagonism - Pilot screen (AID 1347049; calls by dose curve;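 further: HEK293 cells with hNpr1 and GloSensor cGMP luciferase stimulated by 0.1 nM hNppA; agonist-evoked cGMP luminescence read 20 min after hNppA addition; series mostly up to about 58 µM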). An outline of the steps:
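Receptor antagonism read as cGMP-dependent luminescence in hNpr1/pGS-40F HEK293 cells: pre-read after 30 min compound exposure, post-read 20 min after hNppA agonist at 0.1 nM final, all at room temperature, protected from light; A-71915 titration as control.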

In test [5] the target is Atrial natriuretic peptide receptor 2 (Homo sapiens) (UniProt P20594). The experiment in a line: Natriuretic polypeptide receptor (hNpr2) antagonism - Pilot subtype selectivity assay (AID 1347050; calls by dose curve). An outline of the steps:
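Antagonist mode: compounds (LOPAC1280, seven 1:5 dilutions) added 30 min before 1 nM hNppC stimulation of hNpr2-HEK293 cGMP-sensor cells; luminescence read before and 20 min after agonist at ambient temperature.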

Test [6] can be described thus: NS1 protein of Zika virus - qHTS assay to identify small molecule inhibitors in human HEK 293 cells (AID 1347053). Further: series mostly up to about 46 µM; nearly all actives have a fitted effect of over 55% in size. In outline:
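Readout was TR-FRET using paired anti-NS1 antibodies after 24 h infection of HEK 293 cells with ZIKV MR766 (MOI = 0.5). Compound preceded virus by 1 h; reduced signal reflects lower NS1 expression.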

For test [7], the target named is T1, Tyrosine-protein phosphatase non-receptor type substrate 1 (Homo sapiens) + Leukocyte surface antigen CD47 (Homo sapiens) (UniProt P78324+Q08722). The experiment in a line: CD47-SIRPalpha protein protein interaction - LANCE assay qHTS validation (AID 1347057; active means well fitted curve in the direction sought with a large enough effect in the signal ratio, with a control signal flat, not every such curve was filed as active; the % refers to the signal ratio; further: series mostly up to about 38 µM). An outline of the steps:
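Inhibition of soluble CD47/SIRPalpha ectodomain association by titrated compounds, measured as 665/615 nm time-resolved FRET ratio after sequential 30 min room-temperature incubations.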
Background: Time-resolved FRET reads energy transfer from a long-lived donor to a nearby acceptor.

The target in test [8] is T1, Tyrosine-protein phosphatase non-receptor type substrate 1 (Homo sapiens) + Leukocyte surface antigen CD47 (Homo sapiens). The experiment in a line: CD47-SIRPalpha protein protein interaction - HTRF assay qHTS validation (AID 1347058; active means well fitted curve in the direction sought with a large enough effect in the signal ratio, not every such curve was filed as active; the % refers to the signal ratio; further: series mostly up to about 38 µM). In outline: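 Soluble extracellular domains (6His-CD47, Avi-tag-biotinylated SIRPalpha) in PBS pH 7.4 with 0.05% IGEPAL CA-630. Compounds were preincubated 30 min at RT with CD47 and anti-His-Eu, then SIRPalpha and SAV-XL665 were added. TR-FRET 665/615 ratio.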

For test [9] the target is unchanged. The experiment in a line: CD47-SIRPalpha protein protein interaction - Alpha assay qHTS validation (AID 1347059).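 Further: bead proximity luminescence from CD47 binding SIRPalpha after compound preincubation with SIRPalpha.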 An outline of the steps: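 AlphaScreen signal between CD47-His (12.5 nM) and biotin-SIRPalpha (25 nM) soluble extracellular domains, bead-captured via Ni-NTA and streptavidin. Compounds, in 7-point titrations, met SIRPalpha 30 min before CD47; PBS pH 7.4 with 0.05% IGEPAL.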

The target in test [10] is Parathyroid hormone/parathyroid hormone-related peptide receptor (Homo sapiens) (UniProt Q03431). Kind of test: qHTS for PTHR1 Agonists: Optimization Screen against the NCGC LOPAC library (AID 1347079).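 Further: GloSensor cAMP luminescence in HEK-293 GP2 cells expressing human PTHR1 with IBMX.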 An outline of the steps:
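HEK-293 GP2 cells, PTHR1 + GloSensor cAMP; 3000 cells/well, o/n. Luciferin + IBMX 0.5mM each (stock), 1 hr 37C. Cpd titration, 1 hr 37C. Lum after 15 min RT. Ctrl M-PTH(1-15) top 10uM.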

Test [11] is described as follows: qHTS for Inhibitors of the Functional Ribonucleoprotein Complex (vRNP) of Lassa (LASV) Arenavirus: LASV Primary Screen - GLuc reporter signal (AID 1347082; calls by dose curve; tested in HEK293 reporter line; further: series mostly up to about 57 µM; nearly all actives have a fitted effect of over 60% in size).
A short description of test [12]: qHTS for Inhibitors of the Functional Ribonucleoprotein Complex (vRNP) of Lassa (LASV) Arenavirus: Viability assay - alamar blue signal for LASV Primary Screen (AID 1347083; calls by dose curve; tested in HEK293 reporter line; further: series mostly up to about 57 µM; nearly all actives have a fitted effect of over 80% in size).
Test [13] is described as follows: qHTS for Inhibitors of the Functional Ribonucleoprotein Complex (vRNP) of Lymphocytic Choriomeningitis Arenaviruses (LCMV): Viability assay - alamar blue signal for LCMV Primary Screen (AID 1347085; calls by dose curve; tested in HEK293 reporter line; further: series mostly up to about 57 µM; nearly all actives have a fitted effect of over 80% in size).
Test [14] concerns the target Nucleoprotein (Lymphocytic choriomeningitis virus (strain Armstrong)) (UniProt P09992). Kind of test: qHTS for Inhibitors of the Functional Ribonucleoprotein Complex (vRNP) of Lymphocytic Choriomeningitis Arenaviruses (LCMV): LCMV Primary Screen - GLuc reporter signal (AID 1347086; calls by dose curve; further: series mostly up to about 57 µM; nearly all actives have a fitted effect of over 70% in size).
A short description of test [15]: qHTS of pediatric cancer cell lines to identify multiple opportunities for drug repurposing: Primary screen for TC32 cells (AID 1347089). Further: nearly all actives have a fitted effect of over 60% in size. An outline of the steps: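 Measured quantity: luminescence from CellTiter-Glo, reflecting metabolically active TC32 cells following 48 h of compound. Curves came straight from multi-point titrations, with 8 or 11 points in primary and 11 in confirmatory screening.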

Test [16] in a line: qHTS of pediatric cancer cell lines to identify multiple opportunities for drug repurposing: Primary screen for DAOY cells (AID 1347090). Further: series mostly up to about 46 µM; nearly all actives have a fitted effect of over 55% in size. An outline of the steps:
(§1)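 Cell viability, CellTiter-Glo luminescence; 500-1,000 cells/well, 8- or 11-point titration, 48 h compound exposure at 37 degrees C, 5% CO2. Controls: DMSO neutral, bortezomib 2.3 µM final as positive.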

A short description of test [17]: qHTS of pediatric cancer cell lines to identify multiple opportunities for drug repurposing: Primary screen for SJ-GBM2 cells (AID 1347091). An outline of the steps: as §1
A short description of test [18]: qHTS of pediatric cancer cell lines to identify multiple opportunities for drug repurposing: Primary screen for A673 cells (AID 1347092). Further: nearly all actives have a fitted effect of over 45% in size. Further: potency means the concentration at half of the fitted maximal effect. In outline: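 Cells are plated, rested 5 h, dosed by pintool, incubated 48 h, then lysed with CellTiter-Glo and read by luminescence. DMSO is the neutral control; bortezomib at 2.3 uM final is the positive control.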
Test [19] in a line: qHTS of pediatric cancer cell lines to identify multiple opportunities for drug repurposing: Primary screen for SK-N-MC cells (AID 1347093). Further: potency means the concentration at half of the fitted maximal effect. An outline of the steps:
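Metabolically active cells were quantified by ATP-dependent luminescence (CellTiter-Glo, 15 min at room temperature) following 48 h treatment. Cells had been plated at 500-1,000 per well and settled for 5 h beforehand.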

The nature of test [20]: Identifying Small Molecule Inhibitors of Pancreatic Cancer Stem Cells (Panc1, Adherent) (AID 1259362).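 Further: compound exposure lasted 48 h before the viability read.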 As to conditions: Potency: viability. In outline:
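Endpoint: ATP-based luminescence, 48 h drug exposure. Bortezomib at 9.2 uM final as full-kill control; DMSO vehicle as negative control; activity normalized between vehicle and cell-free wells.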

T1 sequence (P78324 whole entry, looked up, the tested form may be a part): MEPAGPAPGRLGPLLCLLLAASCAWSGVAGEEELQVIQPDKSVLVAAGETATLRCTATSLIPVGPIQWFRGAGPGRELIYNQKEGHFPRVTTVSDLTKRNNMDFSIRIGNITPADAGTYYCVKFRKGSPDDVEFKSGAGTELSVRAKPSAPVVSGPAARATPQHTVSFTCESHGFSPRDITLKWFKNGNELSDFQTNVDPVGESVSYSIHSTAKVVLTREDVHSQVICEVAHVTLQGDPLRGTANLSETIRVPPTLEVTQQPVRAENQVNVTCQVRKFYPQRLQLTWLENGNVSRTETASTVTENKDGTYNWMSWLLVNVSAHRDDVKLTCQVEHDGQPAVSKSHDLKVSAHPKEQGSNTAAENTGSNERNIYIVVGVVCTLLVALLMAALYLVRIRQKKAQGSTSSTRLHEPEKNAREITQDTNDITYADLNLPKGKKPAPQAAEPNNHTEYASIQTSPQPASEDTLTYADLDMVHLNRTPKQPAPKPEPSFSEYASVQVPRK
T1 sequence (Q08722 whole entry, looked up, the tested form may be a part): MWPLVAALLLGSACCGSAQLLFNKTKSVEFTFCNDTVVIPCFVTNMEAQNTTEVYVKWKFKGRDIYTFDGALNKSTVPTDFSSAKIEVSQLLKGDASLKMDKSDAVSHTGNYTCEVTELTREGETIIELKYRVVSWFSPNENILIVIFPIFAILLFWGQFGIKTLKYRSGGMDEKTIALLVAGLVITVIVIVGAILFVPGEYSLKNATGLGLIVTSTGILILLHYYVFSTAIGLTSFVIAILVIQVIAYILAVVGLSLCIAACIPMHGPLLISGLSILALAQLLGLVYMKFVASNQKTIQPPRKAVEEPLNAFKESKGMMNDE
Nucleoprotein (Lymphocytic choriomeningitis virus (strain Armstrong)), sequence (P09992 whole entry, looked up): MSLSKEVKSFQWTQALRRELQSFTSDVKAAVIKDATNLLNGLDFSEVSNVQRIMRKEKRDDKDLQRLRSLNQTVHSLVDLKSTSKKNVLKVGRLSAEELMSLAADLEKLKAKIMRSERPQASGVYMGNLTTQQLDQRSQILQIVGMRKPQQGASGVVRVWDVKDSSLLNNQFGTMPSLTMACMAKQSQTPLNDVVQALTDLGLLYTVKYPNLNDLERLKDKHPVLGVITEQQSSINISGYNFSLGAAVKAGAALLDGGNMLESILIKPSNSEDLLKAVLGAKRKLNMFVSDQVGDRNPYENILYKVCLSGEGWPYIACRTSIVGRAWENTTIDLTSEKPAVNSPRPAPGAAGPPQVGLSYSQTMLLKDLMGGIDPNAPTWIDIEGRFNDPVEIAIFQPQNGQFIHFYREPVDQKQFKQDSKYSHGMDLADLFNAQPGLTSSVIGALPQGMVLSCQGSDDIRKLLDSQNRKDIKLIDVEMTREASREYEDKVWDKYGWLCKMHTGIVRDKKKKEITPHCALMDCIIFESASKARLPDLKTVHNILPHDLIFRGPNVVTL
Atrial natriuretic peptide receptor 1 (Homo sapiens), sequence (P16066 whole entry, looked up): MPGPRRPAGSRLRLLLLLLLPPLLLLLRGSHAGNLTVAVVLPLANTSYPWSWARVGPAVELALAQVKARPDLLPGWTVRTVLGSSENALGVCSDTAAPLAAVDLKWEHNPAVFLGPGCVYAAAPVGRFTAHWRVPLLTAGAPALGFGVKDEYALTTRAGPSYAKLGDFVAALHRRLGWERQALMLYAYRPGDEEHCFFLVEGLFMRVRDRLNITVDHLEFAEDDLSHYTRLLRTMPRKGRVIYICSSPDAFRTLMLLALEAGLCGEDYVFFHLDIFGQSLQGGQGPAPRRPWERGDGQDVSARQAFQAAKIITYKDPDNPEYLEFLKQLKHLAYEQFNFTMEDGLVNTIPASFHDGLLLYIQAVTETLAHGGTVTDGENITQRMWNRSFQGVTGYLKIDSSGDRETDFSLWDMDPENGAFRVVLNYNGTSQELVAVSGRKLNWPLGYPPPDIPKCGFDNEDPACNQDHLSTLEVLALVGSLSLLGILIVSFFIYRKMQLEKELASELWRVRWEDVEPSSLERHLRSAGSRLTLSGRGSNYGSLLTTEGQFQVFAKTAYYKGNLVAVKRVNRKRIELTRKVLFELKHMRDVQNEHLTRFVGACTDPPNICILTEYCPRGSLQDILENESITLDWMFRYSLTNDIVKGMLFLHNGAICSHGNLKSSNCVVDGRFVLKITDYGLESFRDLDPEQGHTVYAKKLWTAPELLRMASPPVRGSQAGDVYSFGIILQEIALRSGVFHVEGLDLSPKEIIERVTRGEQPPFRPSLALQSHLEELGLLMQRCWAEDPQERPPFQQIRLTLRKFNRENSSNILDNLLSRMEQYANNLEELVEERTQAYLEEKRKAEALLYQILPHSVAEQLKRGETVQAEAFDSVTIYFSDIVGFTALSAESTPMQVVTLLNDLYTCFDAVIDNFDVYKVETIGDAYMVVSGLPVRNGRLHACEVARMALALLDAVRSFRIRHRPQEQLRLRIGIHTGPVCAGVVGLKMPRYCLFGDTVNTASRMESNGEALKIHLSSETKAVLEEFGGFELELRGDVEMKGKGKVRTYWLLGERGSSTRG
Parathyroid hormone/parathyroid hormone-related peptide receptor (Homo sapiens), sequence (Q03431 whole entry, looked up): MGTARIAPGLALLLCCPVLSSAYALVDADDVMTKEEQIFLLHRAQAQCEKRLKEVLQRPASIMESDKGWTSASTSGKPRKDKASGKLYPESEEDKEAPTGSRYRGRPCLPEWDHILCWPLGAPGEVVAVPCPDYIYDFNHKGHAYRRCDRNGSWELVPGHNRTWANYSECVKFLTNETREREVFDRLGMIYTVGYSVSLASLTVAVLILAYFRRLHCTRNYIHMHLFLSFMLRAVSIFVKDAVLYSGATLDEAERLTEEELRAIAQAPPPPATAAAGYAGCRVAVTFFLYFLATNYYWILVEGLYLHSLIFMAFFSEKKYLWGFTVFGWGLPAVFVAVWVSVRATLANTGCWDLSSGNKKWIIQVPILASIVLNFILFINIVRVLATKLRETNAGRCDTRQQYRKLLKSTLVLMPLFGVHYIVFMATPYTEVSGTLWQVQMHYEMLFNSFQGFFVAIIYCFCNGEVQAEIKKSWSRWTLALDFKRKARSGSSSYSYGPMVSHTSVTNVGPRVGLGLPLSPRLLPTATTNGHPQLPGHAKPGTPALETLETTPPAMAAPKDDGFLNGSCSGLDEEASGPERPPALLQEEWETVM
Atrial natriuretic peptide receptor 2 (Homo sapiens), sequence (P20594 whole entry, looked up): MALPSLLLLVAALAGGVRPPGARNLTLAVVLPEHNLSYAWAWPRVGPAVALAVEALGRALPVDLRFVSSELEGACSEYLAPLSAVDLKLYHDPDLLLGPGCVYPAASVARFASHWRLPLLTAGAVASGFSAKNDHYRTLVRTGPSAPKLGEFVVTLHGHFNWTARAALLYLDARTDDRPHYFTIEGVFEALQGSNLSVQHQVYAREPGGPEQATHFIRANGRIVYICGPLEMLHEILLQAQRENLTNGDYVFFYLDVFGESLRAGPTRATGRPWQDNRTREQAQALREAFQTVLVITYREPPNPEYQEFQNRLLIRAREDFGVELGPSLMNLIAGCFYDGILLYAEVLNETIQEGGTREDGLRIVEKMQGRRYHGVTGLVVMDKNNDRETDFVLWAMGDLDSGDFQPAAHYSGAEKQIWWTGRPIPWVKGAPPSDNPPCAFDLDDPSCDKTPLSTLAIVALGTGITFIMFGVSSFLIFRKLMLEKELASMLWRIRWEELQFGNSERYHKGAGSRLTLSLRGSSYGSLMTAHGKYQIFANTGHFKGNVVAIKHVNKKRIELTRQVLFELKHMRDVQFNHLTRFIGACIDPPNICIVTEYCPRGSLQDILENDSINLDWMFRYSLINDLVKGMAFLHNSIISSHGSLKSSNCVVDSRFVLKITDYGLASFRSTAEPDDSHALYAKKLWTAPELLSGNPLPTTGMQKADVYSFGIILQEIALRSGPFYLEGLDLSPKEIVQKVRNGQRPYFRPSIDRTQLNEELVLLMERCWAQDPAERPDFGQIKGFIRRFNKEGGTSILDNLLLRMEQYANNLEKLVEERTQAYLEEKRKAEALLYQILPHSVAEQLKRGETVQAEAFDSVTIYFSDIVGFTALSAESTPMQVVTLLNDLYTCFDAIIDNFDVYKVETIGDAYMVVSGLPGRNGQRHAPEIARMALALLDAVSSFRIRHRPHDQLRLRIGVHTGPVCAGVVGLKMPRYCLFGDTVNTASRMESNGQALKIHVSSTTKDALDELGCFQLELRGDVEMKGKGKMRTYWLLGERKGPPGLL

As to `CNCC(O)c1ccc(O)cc1` (stereo unspecified), the Potency entry in test [1], in test [2], in test [3], in test [4], in test [5] and in [6] was “inactive” throughout. Besides, the Potency entry in test [11], in [12], in test [13], in test [14], in [15] and in test [16] was “inactive” throughout. In addition, the Potency entry in test [17], in test [18] and in test [19] was “inactive” in each case. The result in [7], in test [8], in test [9] and in test [10] was inactive.

Turning to `COc1ccccc1N1CCNCC1`, the Potency entry in [2], in [3], in test [4], in test [5], in test [6] and in test [11] was “inactive” in each case. In addition, the Potency result in [12], in [13], in test [14], in [15], in [16] and in test [18] was “inactive” each time. The outcome in test [7], in test [8], in [9] and in test [10] was inactive.

In the case of `C[C@]12CCC(=O)C(O)=C1CC[C@@H]1[C@@H]2CC[C@]2(C)C(=O)CC[C@@H]12`, the Potency entry in test [20], in test [2], in test [4], in test [5], in test [6] and in test [11] was “inactive” in each case. Further, the Potency entry in test [12], in test [13], in [14], in [15], in test [16] and in [17] was “inactive” each time. The Potency result in test [18] was “inactive”. Also, in test [10], the outcome was inactive.

In the case of `Cn1cc(C2=C(c3cn(C4CCN(Cc5ccccn5)CC4)c4ccccc34)C(=O)NC2=O)c2ccccc21`, the Potency result in test [1], in [2], in [6], in test [11], in [15] and in test [16] was “inactive” in each case. In addition, the Potency in test [18] was 3.72 µM (active).

Turning to `N#CC(C#N)=Cc1ccc(O)c(O)c1`, the Potency result in test [2], in [3], in [4], in test [5], in [6] and in test [11] was “inactive” in each case. Moreover, the Potency result in test [12], in [13], in test [14] and in test [16] was “inactive” in each case. For the same compound, the result in test [7], in test [9] and in test [10] was inactive. The Potency in [19] is 13.3 µM (active).

With `CCC1(C2=NCCN2)Cc2ccccc2O1` (stereo unspecified), the Potency result in test [2], in test [3], in test [4], in [5], in test [6] and in test [11] was “inactive” in each case. Further, the Potency result in test [12], in test [13], in [14], in test [15], in test [16] and in [18] was “inactive” throughout. In test [19], the Potency result was “inactive”. In addition, the result in [7], in test [8], in test [9] and in test [10] was inactive.

In the case of `O=C(O)C(=O)c1cn(Cc2ccccc2)c2ccc(-c3ccc(OC(F)(F)F)cc3)cc12`, the Potency result in test [1], in test [2], in [11], in [12], in test [13] and in test [14] was “inactive” throughout. The Potency entry in test [15] and in [18] was “inactive” in each case.

In the case of `CCCN1CCC[C@@H]2Cc3nc(N)ncc3C[C@H]21`, the Potency result in test [2], in [3], in test [4], in [5], in test [6] and in test [11] was “inactive” throughout. Besides, the Potency entry in [12], in test [13], in [14], in test [15], in [16] and in test [18] was “inactive” throughout. Also, the result in test [7], in test [8], in test [9] and in test [10] was inactive.
